In PubChem BioAssay (NCATS):
Inconclusive results are not listed. Activity calls are given as the source filed them. Unless noted, the call rests on the fitted dose curve.

Legend:
[1] = qHTS for Inhibitors of the Functional Ribonucleoprotein Complex (vRNP) of Lassa (LASV) Arenavirus: LASV Primary Screen - GLuc reporter signal (AID 1347082; calls by dose curve; tested in HEK293 reporter line; further: nearly all actives have a fitted effect of over 60% in size)
[2] = qHTS for Inhibitors of the Functional Ribonucleoprotein Complex (vRNP) of Lassa (LASV) Arenavirus: Viability assay - alamar blue signal for LASV Primary Screen (AID 1347083; calls by dose curve; tested in HEK293 reporter line; further: nearly all actives have a fitted effect of over 80% in size)
[3] = qHTS for Inhibitors of the Functional Ribonucleoprotein Complex (vRNP) of Lymphocytic Choriomeningitis Arenaviruses (LCMV): Viability assay - alamar blue signal for LCMV Primary Screen (AID 1347085; calls by dose curve; tested in HEK293 reporter line; further: nearly all actives have a fitted effect of over 80% in size)
[4] = molecular target: Nucleoprotein (Lymphocytic choriomeningitis virus (strain Armstrong)) (UniProt P09992); assay: qHTS for Inhibitors of the Functional Ribonucleoprotein Complex (vRNP) of Lymphocytic Choriomeningitis Arenaviruses (LCMV): LCMV Primary Screen - GLuc reporter signal (AID 1347086); further: nearly all actives have a fitted effect of over 70% in size
Nucleoprotein (Lymphocytic choriomeningitis virus (strain Armstrong)), sequence (P09992 whole entry, looked up): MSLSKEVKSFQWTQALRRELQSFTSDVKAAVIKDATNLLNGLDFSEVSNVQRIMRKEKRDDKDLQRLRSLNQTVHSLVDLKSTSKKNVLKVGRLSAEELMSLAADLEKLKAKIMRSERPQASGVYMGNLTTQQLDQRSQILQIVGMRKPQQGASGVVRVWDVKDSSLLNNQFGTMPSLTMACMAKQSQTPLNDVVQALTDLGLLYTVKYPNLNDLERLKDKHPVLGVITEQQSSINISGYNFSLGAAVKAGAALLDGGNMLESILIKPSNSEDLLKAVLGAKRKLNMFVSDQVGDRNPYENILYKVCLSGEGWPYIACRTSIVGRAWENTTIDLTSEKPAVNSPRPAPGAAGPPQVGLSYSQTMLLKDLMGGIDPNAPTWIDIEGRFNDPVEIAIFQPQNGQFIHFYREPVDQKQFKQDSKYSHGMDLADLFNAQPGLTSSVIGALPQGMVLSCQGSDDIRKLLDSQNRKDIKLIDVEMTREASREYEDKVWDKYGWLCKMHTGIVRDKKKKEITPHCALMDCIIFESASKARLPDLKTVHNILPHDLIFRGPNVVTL
Further: series mostly up to about 57 µM.
On the % scale 0 is the no-effect control and ±100 the full control effect.

CN1CCCN=C1COC(=O)C(O)(c1ccccc1)C1CCCCC1 (stereo not given)
inactive: Potency [1] | Potency [2] | Potency [3] | Potency [4]

CN(CCCN1c2ccccc2CCc2ccccc21)CC(=O)c1ccc(Cl)cc1
inactive: Potency [1] | Potency [2] | Potency [3] | Potency [4]

Nc1ccc(S(=O)(=O)Nc2nccs2)cc1
inactive: Potency [1] | Potency [2] | Potency [3] | Potency [4]

CN(C)CCOC(c1ccccc1)c1ccccc1
inactive: Potency [1] | Potency [2] | Potency [3] | Potency [4]

COc1cc(NS(=O)(=O)c2ccc(N)cc2)ncn1
inactive: Potency [1] | Potency [2] | Potency [3] | Potency [4]

C=Cc1c(C)c2cc3[nH]c(cc4nc(cc5nc(cc1[nH]2)C(C)=C5CCC(=O)O)C(CCC(=O)O)=C4C)c(C)c3C=C
inactive: Potency [1] | Potency [2] | Potency [3] | Potency [4]

Cc1c(N)c(=O)n(-c2ccccc2)n1C
inactive: Potency [1] | Potency [2] | Potency [3] | Potency [4]

CCOC(=O)c1ccc(OC(=O)CCCCCN=C(N)N)cc1
inactive: Potency [1] | Potency [2] | Potency [3] | Potency [4]

C/C=C/C(=O)N(CC)c1ccccc1C
inactive: Potency [1] | Potency [2] | Potency [3] | Potency [4]

CCOc1ccc2nc(S(N)(=O)=O)sc2c1
inactive: Potency [1] | Potency [2] | Potency [3] | Potency [4]

COc1cc2[nH]c(=O)[nH]c(=O)c2cc1OC
inactive: Potency [1] | Potency [2] | Potency [3] | Potency [4]

Cc1ccc2c(Cl)cc(Cl)c(O)c2n1
inactive: Potency [1] | Potency [2] | Potency [3] | Potency [4]

C[C@]12CC[C@@H]3c4ccc(O)cc4CC[C@H]3[C@@H]1C[C@@H](O)[C@@H]2O
inactive: Potency [1] | Potency [2] | Potency [3] | Potency [4]

OC(CCCN1CCCCC1)(c1ccccc1)c1ccccc1
inactive: Potency [1] | Potency [2] | Potency [3] | Potency [4]

CCCCC(=O)O[C@]1(C(=O)CO)[C@@H](C)C[C@H]2[C@@H]3CCC4=CC(=O)C=C[C@]4(C)[C@@]3(F)[C@@H](O)C[C@@]21C
inactive: Potency [1] | Potency [2] | Potency [3] | Potency [4]

O=C(O)c1ccc(OCCN2CCCCC2)cc1
inactive: Potency [1] | Potency [2] | Potency [3] | Potency [4]

OCCN1CCN(CCCN2c3ccccc3C=Cc3ccccc32)CC1
inactive: Potency [1] | Potency [2] | Potency [3] | Potency [4]

Cc1ccc(/C=N/n2c(-c3ccccc3)csc2=S)cc1
inactive: Potency [1] | Potency [2] | Potency [3] | Potency [4]

CCCCCCCCCCCCCCNCCO
inactive: Potency [1] | Potency [2] | Potency [3] | Potency [4]

CC(C)(C)c1ccc(C(=O)CCCCl)cc1
inactive: Potency [1] | Potency [2] | Potency [3] | Potency [4]

CC(=O)[C@@]1(O)CC[C@H]2[C@@H]3C[C@H](C)C4=CC(=O)CC[C@]4(C)[C@H]3CC[C@@]21C
inactive: Potency [1] | Potency [2] | Potency [3] | Potency [4]

COC(=O)[C@H]1[C@H]2C[C@@H]3c4[nH]c5cc(OC)ccc5c4CCN3C[C@H]2C[C@@H](OC(=O)COc2ccc(OC)cc2)[C@@H]1OC
inactive: Potency [1] | Potency [2] | Potency [3] | Potency [4]

N[C@@H](Cc1ccc(O)cc1)C(=O)O
inactive: activity change, negative = inhibition [1] 4.89% [at 11.5 µM] | activity change, negative = reduced viability [2] 15.7% [at 11.5 µM] | activity change, negative = lower viability [3] 1.19% [at 11.5 µM] | activity change, negative = inhibition [4] 16.2% [at 11.5 µM]

CCC1Nc2cc(Cl)c(S(N)(=O)=O)cc2S(=O)(=O)N1 (stereo not given)
inactive: Potency [1] | Potency [2] | Potency [3] | Potency [4]

CC(=O)OCC(=O)Nc1cc(C#N)cc(NC(=O)COC(C)=O)c1Cl
inactive: Potency [1] | Potency [2] | Potency [3] | Potency [4]

CN1CCN(C2Cc3ccccc3Sc3ccc(Cl)cc32)CC1 (stereo not given)
inactive: Potency [1] | Potency [2] | Potency [3] | Potency [4]

Oc1ccc(Cl)cc1Cc1cc(Cl)ccc1O
inactive: Potency [1] | Potency [2] | Potency [3] | Potency [4]

CCCc1nc(C)c2c(=O)[nH]c(-c3cc(S(=O)(=O)N4CCN(CC)CC4)ccc3OCC)nn12
inactive: Potency [1] | Potency [2] | Potency [3] | Potency [4]

CCCN(CCC)C(=O)C(CCC(=O)O)NC(=O)c1ccccc1 (stereo not given)
inactive: Potency [1] | Potency [2] | Potency [3] | Potency [4]

CSc1ccc(/C=C2/C(C)=C(CC(=O)O)c3cc(F)ccc32)cc1
inactive: Potency [1] | Potency [2] | Potency [3] | Potency [4]

CC(C(O)c1ccc(O)cc1)N1CCC(Cc2ccccc2)CC1 (stereo not given)
inactive: Potency [1] | Potency [2] | Potency [3] | Potency [4]

C(=C\c1ccccc1)/CN1CCN(C(c2ccccc2)c2ccccc2)CC1
inactive: Potency [1] | Potency [2] | Potency [3] | Potency [4]

NC(N)=NCCC[C@H](N)C(=O)O
inactive: Potency [1] | Potency [2] | Potency [3] | Potency [4]

CCCCCCCCCCCCCCCCC(C(=O)O)C(O)(CC(=O)O)C(=O)O (stereo not given)
inactive: Potency [1] | Potency [2] | Potency [3] | Potency [4]

C#C[C@]1(O)CC[C@H]2[C@@H]3CCC4=CC(=O)CC[C@@H]4[C@H]3CC[C@@]21C
inactive: Potency [1] | Potency [2] | Potency [3] | Potency [4]

O=C1Nc2ccccc2C1(c1ccc(O)cc1)c1ccc(O)cc1
inactive: Potency [1] | Potency [2] | Potency [3] | Potency [4]

CN(C)CCOC1=Cc2ccccc2Sc2ccc(Cl)cc21
inactive: Potency [1] | Potency [2] | Potency [3] | Potency [4]

CC(C)(Cc1c[nH]c2ccccc12)NCC(O)COc1ccccc1C#N (stereo not given)
inactive: Potency [1] | Potency [2] | Potency [3] | Potency [4]

CS(=O)(=O)c1ccc(-c2cn3ccccc3n2)cc1
inactive: Potency [1] | Potency [2] | Potency [3] | Potency [4]

O=C(O)/C=C/c1ccc(Cn2ccnc2)cc1
inactive: Potency [1] | Potency [2] | Potency [3] | Potency [4]

NC(=O)CCCCC1CCSS1 (stereo not given)
inactive: Potency [1] | Potency [2] | Potency [3] | Potency [4]

CCN(CCCc1ccccc1)CCCc1ccccc1
inactive: Potency [1] | Potency [2] | Potency [3] | Potency [4]

c1ccc(CNCCNCc2ccccc2)cc1
inactive: Potency [1] | Potency [2] | Potency [3] | Potency [4]

CCCCC[C@H](O)C=C[C@H]1[C@H](O)CC(=O)[C@H]1CC=CCCCC(=O)O
inactive: Potency [1] | Potency [2] | Potency [3] | Potency [4]

Cc1nc2sccn2c(=O)c1CCN1CCC(=C(c2ccc(F)cc2)c2ccc(F)cc2)CC1
inactive: Potency [1] | Potency [2] | Potency [3] | Potency [4]

COC(=O)C1=C(C)NC(C)=C(C(=O)OCCN2CCN(C(c3ccccc3)c3ccccc3)CC2)C1c1cccc([N+](=O)[O-])c1 (stereo not given)
inactive: Potency [1] | Potency [2] | Potency [3] | Potency [4]

CCOC(=O)[C@H](CCc1ccccc1)N[C@@H](C)C(=O)N1C(=O)N(C)C[C@H]1C(=O)O
inactive: Potency [1] | Potency [2] | Potency [3] | Potency [4]

CCCCCCCCNC(C)C(O)c1ccc(SC(C)C)cc1 (stereo not given)
inactive: Potency [1] | Potency [2] | Potency [3] | Potency [4]

NCCNC(=O)c1ccc(Cl)cn1
inactive: Potency [1] | Potency [2] | Potency [3] | Potency [4]

CC[N+](CC)(CC)CCOC(=O)C(C1CCCC1)C1CCCC1
inactive: Potency [1] | Potency [2] | Potency [3] | Potency [4]

Oc1cc(O)c2c(c1)O[C@H](c1ccc(O)c(O)c1)[C@H](O)C2
inactive: Potency [1] | Potency [2] | Potency [3] | Potency [4]

C=CCOc1ccccc1OCC(O)CNC(C)C (stereo not given)
inactive: Potency [1] | Potency [2] | Potency [3] | Potency [4]

CC1(c2ccccc2)OC(C(=O)O)=CC1=O (stereo not given)
inactive: Potency [1] | Potency [2] | Potency [3] | Potency [4]

O=C(O)c1cn(C2CC2)c2cc(Cl)c(F)cc2c1=O
inactive: Potency [1] | Potency [2] | Potency [3] | Potency [4]

CCN[C@H]1C[C@H](C)S(=O)(=O)c2sc(S(N)(=O)=O)cc21
inactive: Potency [1] | Potency [2] | Potency [3] | Potency [4]

CC(=O)N1C[C@H](O)C[C@H]1C(=O)O
inactive: Potency [1] | Potency [2] | Potency [3] | Potency [4]

CN1CCN(c2cc3c(cc2F)c(=O)c(C(=O)O)cn3-c2ccc(F)cc2)CC1
inactive: Potency [1] | Potency [2] | Potency [3] | Potency [4]

CC[N+](CC)(CC(=O)Nc1c(C)cccc1C)Cc1ccccc1
inactive: Potency [1] | Potency [2] | Potency [3] | Potency [4]

N[C@@H](CSCCCO)C(=O)O
inactive: Potency [1] | Potency [2] | Potency [3] | Potency [4]

CCC(C(=O)OCCOCCN(CC)CC)c1ccccc1 (stereo not given)
inactive: Potency [1] | Potency [2] | Potency [3] | Potency [4]
